Sampled rows, rich in hits. Any-hit rate of the full collection: about 0.92%.
RecA intein inh = blocks M. tuberculosis RecA intein splicing; P9WHJ3; AID 2221; actives 0.75% (n = 290,000); inhibition, % (test concentration not listed); cell-free RecA intein splicing, fluorescence; in the data active means inhibition above about 30%; inconclusive means no clear call, values can overlap the other calls
Mtb UGM inh = blocks M. tuberculosis UGM enzyme; purified UGM, fluorescence polarization probe displacement; inhibition, % at 10 µM; AID 504406; actives 0.06% (n = 320,000); P9WIQ1; in the data active means inhibition above about 10%, passing the limit was not always enough; inconclusive means no clear call, values can overlap the other calls
Rv3671c protease = inhibitors of M. tuberculosis serine protease Rv3671c; P9WHR9; inhibition, % at 5.96 µM; AID 2606; actives 0.048% (n = 320,000); in the data active means inhibition above about 38%;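 further: extracellular domain of Rv3671c used as enzyme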
FadD28 FP inh = blocks FadD28 binding to the bisubstrate probe | fluorescence polarization | inhibition, % at 12.5 µM | actives 0.22% (n = 360,000) | AID 588549; in the data active means inhibition above about 8.5%, passing the limit was not always enough; inconclusive means no clear call, values can overlap the other calls
Mtb bLac sens = beta-lactam sensitization of Mtb H37Rv; M. tuberculosis H37Rv growth with meropenem, percent inhibition; inhibition, % at 25 µM; actives 0.27% (n = 330,000); AID 434955;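 further: growth measured after seven days incubation then overnight dye step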
Mtb hypoxia rep = reduces hypoxia-regulated biosensor signal in M. tuberculosis. M. tuberculosis hypoxia-regulated fluorescent reporter, fluorescence. fluorescence inhibition, % (no concentration beside the values). actives 0.1% (n = 300,000). AID 1159583; in the data active means fluorescence inhibition mostly above about 23%, no sharp cut-off; inactive means mostly below about 17%
GFP chromophore = counter-screen: blocks GFP chromophore formation; shares compounds with RecA intein inh; cell-free GFP chromophore formation, fluorescence; EC50, µM; actives 83% (n = 2,100)
Numbers stand for hits; n = inactive; u = inconclusive; x = no result shown. Unless noted, how the calls were made is not given here.

SMILES	RecA intein inh	Mtb UGM inh	Rv3671c protease	FadD28 FP inh	Mtb bLac sens	Mtb hypoxia rep	GFP chromophore
O=C1C(Cl)=C(N2CCOCC2)C(=O)N1c1cccc(C(F)(F)F)c1	90	n	n	n	n	n	2.6
Oc1[nH]c(N=C2N=c3ccccc3=N2)c2ccccc12	n	n	n	n	n	n	x
COc1ccc(C(=O)Nc2ccc3c(c2)C(=O)c2ccccc2C3=O)cc1OC	n	n	n	n	n	n	x
COC1=C(Nc2ccc(O)cc2)C(=O)c2ccccc2C1=O	57.9	n	n	n	n	n	13.1
O=C(O)CSc1cc(NS(=O)(=O)c2ccc(Cl)cc2)c2ccccc2c1O	96	n	n	n	n	x	9.8
O=C(COc1ccc(Cl)cc1)Nc1ccc(NC(=O)c2ccco2)cc1	n	n	n	x	n	n	x
Cc1cccc(NC(=S)N/N=C2/CCCCc3ccccc32)c1	30	n	n	n	n	x	n
COc1ccc(OC)c(N(C(=O)c2snc(C(N)=O)c2N)C(C(=O)NCc2ccccc2)c2ccc(O)cc2)c1 (stereo not drawn)	n	n	n	n	n	n	x
CCCCNC(=O)c1c(N)n(Cc2ccc3c(c2)OCO3)c2nc3ccccc3nc12	68	n	n	n	n	n	n
Cc1[nH]n(-c2ncc(-c3ccccc3)s2)c(=O)c1C(c1ccc(Br)cc1)C(C#N)C#N (stereo not drawn)	n	n	n	u	n	n	x
Cc1ccc(-c2ccc(/C=N/N=C3/NC(=O)C(CC(=O)O)S3)o2)c([N+](=O)[O-])c1 (stereo not drawn)	48	n	n	n	n	x	34
CC(=O)OCCCNc1cc(Sc2ccc(C)cc2)c2nonc2c1[N+](=O)[O-]	n	n	n	n	n	n	x
CC1(c2ccc(OC(F)F)cc2)NC(=O)N(CC(=O)Nc2cccc(F)c2)C1=O (stereo not drawn)	n	n	n	n	n	n	x
O=[N+]([O-])c1cc([N+](=O)[O-])c2c(=Nc3ccccc3)n(-c3ccccc3)n(O)c2c1	74	n	n	n	n	n	4.1
CC(C)(C)c1cnnn1-c1ccc(C(=O)CCl)cc1	75	n	n	n	n	n	5.9
Cc1ccc2ncc([N+](=O)[O-])n2c1	n	n	n	n	n	n	x
CCOC(=O)c1c(C)[nH]c2cc(Br)c(O)cc12	n	n	n	n	n	n	x
CCc1ccccc1NC(=O)c1cc([N+](=O)[O-])ccc1N1CCOCC1	n	n	n	n	n	n	x
CS(=O)(=O)n1nc(-c2ccc(Cl)cc2)nc1N	n	n	n	n	n	n	x
O=C(NN=Cc1ccc(OCc2ccccc2)cc1)c1ccco1	x	x	x	x	x	n	x
CCOC(=O)c1cnc2ccccc2c1Nc1ccc(C(=O)O)cc1	n	n	n	n	n	n	x
O=C(Nc1ccc(Cl)c(Cl)c1)Nc1ccccc1NS(=O)(=O)c1cccs1	31	n	n	n	n	n	n
COc1ccc(OC)c(NC(=O)C2CCN(S(=O)(=O)c3cccs3)CC2)c1	n	n	n	n	n	n	x
CC(=O)Nc1ccc(NC(=O)CSc2ncc(C(=O)Nc3ccc(F)cc3)c(=O)n2C)cc1	32	n	n	n	n	n	n
O=C(Nc1ccccc1)Nc1ccccc1NS(=O)(=O)c1cccs1	n	n	n	n	n	n	x
SMILES	RecA intein inh	Mtb UGM inh	Rv3671c protease	FadD28 FP inh	Mtb bLac sens	Mtb hypoxia rep	GFP chromophore
Cc1cc(-c2[nH]nc3c2C(c2cccc(O)c2)C(C#N)=C(N)O3)c(C)s1 (stereo not drawn)	83	n	n	n	n	n	9.3
O=[N+]([O-])c1cccc(-c2noc3c2-c2nc(Cc4cccc5ccccc45)sc2CC3)c1	n	n	n	n	n	n	x
CN1CCN(C2=C(Cl)C(=O)N(c3ccc(Cl)c(Cl)c3)C2=O)CC1	68	n	n	n	n	n	2.3
CC(=O)C1=C(C)OC(N)=C(C#N)C1c1ccncc1 (stereo not drawn)	n	n	n	n	n	x	x
CCOc1ccc(S(=O)(=O)NCc2cccnc2)cc1C	40	n	n	n	n	n	n
Cn1c(-[n+]2c(-c3ccccc3)cc(-c3ccccc3)cc2-c2ccccc2)nc2c([N+](=O)[O-])cccc21	33	n	n	n	n	n	30
COC(=O)C(O)(c1c(C)[nH]n(-c2ccccc2)c1=O)C(F)(F)F (stereo not drawn)	92	n	n	n	n	x	7.5
O=C(CCl)N1N=C(c2ccco2)CC1c1cccs1 (stereo not drawn)	67	n	n	n	n	x	25
COc1ccc(C(=O)CSc2nnc(-c3ccco3)n2CC2CCCO2)cc1 (stereo not drawn)	n	n	n	n	n	x	x
CN1CCN(C(c2ccc(C(F)(F)F)cc2)c2cc(Cl)c3cccnc3c2O)CC1 (stereo not drawn)	44	n	n	x	n	x	18

Assay outcomes: PubChem BioAssay, several laboratories
